Drawing on PubChem BioAssay (NCATS), this text covers outcome and Potency for seven molecules.

The target in test [1] is Ubiquitin carboxyl-terminal hydrolase 2 (Homo sapiens) (UniProt O75604). The experiment in a line: qHTS Validation Assay for Inhibitors of Ubiquitin-specific Protease USP2a Using CHOP2 as the Reporter (AID 463106). Summed up:
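Fluorescence read-out at Ex 485nm/Em 531nm after 60min RT, following addition of 25nM Ub-CHOP2 plus 25nM reporter substrate to USP2 core (10nM) pretreated 30min with compound. Data normalized to NEM full inhibition; concentration-response curves fitted.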
(In qHTS, concentration-response curves come from the screen itself.)

The target of test [2] is DNA polymerase III PolC-type (Bacillus subtilis (strain 168)) (UniProt P13267). Kind of test: qHTS Validation Assay for the Inhibitors of DNA Replication in Gram-Positive Bacteria (AID 485295).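 Note: reconstituted holoenzyme with PolC plus beta clamp SSB and primase; PicoGreen fluorescence of double-stranded DNA made on primed circular M13 template; series mostly up to about 57 µM.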 Summed up:
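First, compound is mixed with the reconstituted replication complex and held at room temperature. Next, circular single-stranded M13Gori with nucleotides starts synthesis. Finally, PicoGreen in EDTA halts the reaction and stains double-stranded product for fluorescence reading.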

Test [3] deals with Tumor susceptibility gene 101 protein (Homo sapiens) (UniProt Q99816). The experiment in a line: qHTS Validation Assay for Iinhibitors of HIV-1 Budding by Blocking the Interaction of PTAP/TSG101 (AID 485342; calls by dose curve). Summed up: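 Binding of a FITC-tagged PTAP-motif peptide (50 nM) to the Tsg101 binding domain (10 uM) is monitored by fluorescence polarization. Compounds are pin-delivered before peptide addition, and incubation runs 20 min at room temperature.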

Test [4] has as its target Beta-2 adrenergic receptor (Homo sapiens) (UniProt P07550). Kind of test: qHTS validation assay of beta-arrestin-biased ligands of beta2-adrenergic receptor (AID 485366). Summed up:
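Screening used a titration range of up to 46 microM in a beta-arrestin recruitment Tango luciferase assay. Cells in 1% FBS medium were treated 18 hr at 37 degrees C, and luminescence was normalized to %Activity.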

For test [5], the target named is ATP-dependent 6-phosphofructokinase (Trypanosoma brucei brucei) (UniProt O15648). Kind of test: qHTS Validation Assay to Find Inhibitors of T. brucei phosphofructokinase (AID 485368). As to conditions: outcome: dose series up to 57.5 µM. An outline of the steps:
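PFK-generated ADP was measured after 45 min at room temperature using ADP-Glo. The reaction contained 0.5 mM F6P and 0.1 mM ATP.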

Test [6] can be described thus: Quantitative high throughput screen for delayed death inhibitors of the malarial parasite plastid, 48 hour incubation (AID 488752). Note: nearly all actives have a fitted effect of over 65% in size. Note: potency is the fitted concentration of half-maximal effect. An outline of the steps:
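Luciferase-expressing P. falciparum in RBCs, 2% Hct, 0.1% parasitemia final; RPMI 1640 + 0.5% Albumax; 48 h, 37 C, 5% CO2; luminescence readout, signal drop = growth inhibition.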

The target of test [7] is Thioredoxin reductase 1, cytoplasmic (Rattus norvegicus) (UniProt O89049). Kind of test: qHTS Assay for Substrates of Mammalian Selenoprotein Thioredoxin Reductase 1 (TrxR1) (AID 488772).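 Note: series mostly up to about 57 µM; a drop in NADPH fluorescence below the no-compound background marks a TrxR1 substrate.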 Summed up: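 In this dual-purpose format, potential substrates are identified from the first fluorescence read after selenite addition, not from the 8-minute delta. Rat enzyme is preincubated with NADPH and then with compound at ~22 deg C.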

Test [8] has the same target. The experiment in a line: qHTS Assay for Inhibitors of Mammalian Selenoprotein Thioredoxin Reductase 1 (TrxR1) (AID 488773). Note: nearly all actives have a fitted effect of over 40% in size. Note: potency is the fitted concentration of half-maximal effect. As to conditions: Potency: inhibition. Summed up:
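Inhibition is scored from the loss of NADPH fluorescence between first and last reads of an 8-min kinetic run. Selenite (400 uM) was the substrate, added after 15 min compound preincubation at room temperature.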

The target of test [9] is Flap endonuclease 1 (Homo sapiens) (UniProt P39748). The experiment in a line: qHTS Validation Assay for the Inhibitors of Human Flap endonuclease 1 (FEN1) (AID 488816). Summed up: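 Enzyme reagent 10 nM; cpds pinned; 15 min RT preinc.; substrate 50 nM final; reads t=0 and 15 min; no-enzyme buffer wells as neg. control; normalized data, 4-parameter Hill fit.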
Test [10] concerns the target M-phase phosphoprotein 8 (Homo sapiens) (UniProt Q99549). The experiment in a line: qHTS Validation Assay for Inhibitors for MPP8 Chromodomain Interactions with Methylated Histone Tails (AID 488949). Note: nearly all actives have a fitted effect of over 55% in size. Note: potency is the fitted concentration of half-maximal effect. Summed up: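 50 nM MPP8 + 50 nM b-H3K9me3 peptide, PBS pH 7.4/0.01% Tween-20, 30 min RT; + cpd 30 min RT; + AlphaScreen donor/Ni-chelate acceptor beads 10 ug/mL final, 30 min dark; luminescence read.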

For test [11], the target named is Chromobox protein homolog 1 (Homo sapiens) (UniProt P83916). Kind of test: qHTS Validation Assay for Inhibitors of HP1-beta Chromodomain Interactions with Methylated Histone Tails (AID 488953). Note: nearly all actives have a fitted effect of over 50% in size. Note: potency is the fitted concentration of half-maximal effect. Summed up:
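AlphaScreen proximity readout: streptavidin donor and Ni-chelate acceptor beads, 10 ug/mL final, 30 min dark, RT. Complex of 50 nM HP1-beta and 50 nM b-H3(1-18)K9me3 formed 30 min, then compound-treated 30 min; PBS pH 7.4/0.01% Tween-20.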

In test [12] the target is Methanococcus maripaludis chaperonin (MmCpn) (UniProt Q6LX38). The experiment in a line: High-Throughput Screening for Modulators of Cytosolic Chaperonin Activity: MmCpn Primary Screen (AID 488978).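 Note: 50 nM MmCpn enzyme hydrolysing 30 µM ATP at 37 °C.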 An outline of the steps:
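Steps: chaperonin 50 nM final; add compound, 5 min RT; start with ATP, 30 uM final; hold 10 min at 37C; add ADP Transcreener HTRF reagent, 5 min; read ex 320, em 590 and 665 nm.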

The target of test [13] is Thyrotropin receptor (Homo sapiens) (UniProt P16473). Kind of test: qHTS Assay for Antagonists of the Thyroid Stimulating Hormone Receptor (AID 488980). Note: series mostly up to about 58 µM. An outline of the steps: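 Readout is cAMP by HTRF competition between cellular cAMP and cAMP-d2 for a cryptate-labelled antibody. Antagonism was assessed in TSHR-transfected HEK293 cells stimulated with 4 nM TSH (EC80, final) in the presence of RO 20-1724.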

Test [14] addresses D(1A) dopamine receptor (Homo sapiens) (UniProt P21728). Kind of test: HTS Assay for Allosteric Agonists of the Human D1 Dopamine Receptor: Primary Screen for Agonists (AID 488981). Summed up: (§1)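 Tetracycline-induced HEK293 Trex D1 cells with forced coupling to calcium, loaded with no-wash calcium dye; kinetic fluorescence read 180 s after compound addition for agonism, then a further 180 s after an EC20 dopamine challenge for potentiation.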

In test [15] the target is ATP-dependent 6-phosphofructokinase (Trypanosoma brucei brucei) (UniProt O15648). Kind of test: qHTS Assay to Find Inhibitors of T. brucei phosphofructokinase: hit validation (AID 492961).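 Note: luminescence reports ADP formed as PFK phosphorylates fructose-6-phosphate with ATP; series mostly up to about 51 µM.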 An outline of the steps:
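Inhibition of parasite PFK is measured as reduced ADP formation, quantified via luciferase after ATP depletion. Assay used 0.1 mM ATP, 0.5 mM F6P, 1.25 nM enzyme, 45 min incubation.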

Test [16] can be described thus: qHTS Validation Assay to Find Inhibitors of Chronic Active B-Cell Receptor Signaling (AID 485345; active = well fitted curve in the direction sought with a large enough effect in the main read-out, with a control signal flat, not every such curve was filed as active). Summed up:
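TMD8 ABC-DLBCL cells stably carrying doxycycline-inducible IkappaBalpha–green luciferase fusion plus unfused red luciferase; compounds 46 uM to 3 nM, 4 h at 37C with doxycycline. Corrected green/red luminescence ratio normalized to 10 uM MG-132 and basal cell wells; curves fitted.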

The target in test [17] is D(1A) dopamine receptor (Homo sapiens) (UniProt P21728). Kind of test: HTS Assay for Allosteric Agonists of the Human D1 Dopamine Receptor: Primary Screen for Potentiators (AID 488982). Summed up: as §1
Test [18] has the same target. Kind of test: HTS Assay for Allosteric Agonists of the Human D1 Dopamine Receptor: Primary Screen for Antagonists (AID 488983).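 Note: calcium flux response to an EC80 dopamine challenge measured with no-wash dye; nearly all actives have a fitted effect of over 65% in size.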 Summed up: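 Calcium flux readout, no-wash dye, inducible HEK293 T-REx D1 line (force-coupled). Compound added after 10 s baseline, 180 s kinetic read; then dopamine at EC80, further 180 s read.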
For test [19], the target named is Transient receptor potential cation channel subfamily V member 1 (Homo sapiens) (UniProt Q8NER1). Kind of test: HTS Assay for Compounds that Act as Enhancers of the Vanilloid Receptor 1 (AID 488979). Summed up:
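TRPV1 cells loaded with Fluo-8 calcium dye; compound added and Ca2+ signal (ex 480/em 520 nm) followed 3 min, then capsaicin at EC20 added and read 2 more min to detect enhancement.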

A short description of test [20]: Quantitative high throughput screen for delayed death inhibitors of the malarial parasite plastid, 96 hour incubation (AID 488745). Note: nearly all actives have a fitted effect of over 70% in size. Note: potency is the fitted concentration of half-maximal effect. An outline of the steps: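 Luciferase-expressing P. falciparum, infected RBCs 2% Hct/0.1% parasitemia (final); 96 h cpd exposure, 37 C, 5% CO2; RPMI 1640 + 0.5% Albumax, bicarbonate, gentamycin. Readout: luminescence loss = growth inhibition.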

SMILES strings stand for the structures. Results filed as inconclusive are left out. Calls of active or inactive are those of the source. Unless noted, calls come from the whole dose curve; as a rule, active = well fitted curve in the direction sought with a large enough effect; inconclusive = small, poorly fitted or top-dose-only effect, or another doubt; inactive = no such curve, though single readings can be large; an effect the other way counts as inactive or inconclusive.

Chromobox protein homolog 1 (Homo sapiens), sequence (P83916 whole entry, looked up): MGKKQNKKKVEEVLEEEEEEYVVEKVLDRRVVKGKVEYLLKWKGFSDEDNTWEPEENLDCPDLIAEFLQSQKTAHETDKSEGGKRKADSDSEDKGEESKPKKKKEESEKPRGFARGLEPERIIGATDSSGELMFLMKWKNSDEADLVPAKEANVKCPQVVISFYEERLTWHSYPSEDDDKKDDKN
Beta-2 adrenergic receptor (Homo sapiens), sequence (P07550 whole entry, looked up): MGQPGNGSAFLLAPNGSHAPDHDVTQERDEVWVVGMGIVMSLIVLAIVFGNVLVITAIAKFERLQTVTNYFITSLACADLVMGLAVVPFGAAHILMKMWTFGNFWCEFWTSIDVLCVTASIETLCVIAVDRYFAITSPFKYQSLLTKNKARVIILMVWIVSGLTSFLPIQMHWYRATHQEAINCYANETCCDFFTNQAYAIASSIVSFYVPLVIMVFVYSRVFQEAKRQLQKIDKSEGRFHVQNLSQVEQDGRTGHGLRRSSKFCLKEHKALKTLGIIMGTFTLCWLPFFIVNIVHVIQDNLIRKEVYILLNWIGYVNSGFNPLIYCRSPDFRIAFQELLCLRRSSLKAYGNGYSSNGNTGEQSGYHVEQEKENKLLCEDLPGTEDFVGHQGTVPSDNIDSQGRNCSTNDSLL
Thioredoxin reductase 1, cytoplasmic (Rattus norvegicus), sequence (O89049 whole entry, looked up): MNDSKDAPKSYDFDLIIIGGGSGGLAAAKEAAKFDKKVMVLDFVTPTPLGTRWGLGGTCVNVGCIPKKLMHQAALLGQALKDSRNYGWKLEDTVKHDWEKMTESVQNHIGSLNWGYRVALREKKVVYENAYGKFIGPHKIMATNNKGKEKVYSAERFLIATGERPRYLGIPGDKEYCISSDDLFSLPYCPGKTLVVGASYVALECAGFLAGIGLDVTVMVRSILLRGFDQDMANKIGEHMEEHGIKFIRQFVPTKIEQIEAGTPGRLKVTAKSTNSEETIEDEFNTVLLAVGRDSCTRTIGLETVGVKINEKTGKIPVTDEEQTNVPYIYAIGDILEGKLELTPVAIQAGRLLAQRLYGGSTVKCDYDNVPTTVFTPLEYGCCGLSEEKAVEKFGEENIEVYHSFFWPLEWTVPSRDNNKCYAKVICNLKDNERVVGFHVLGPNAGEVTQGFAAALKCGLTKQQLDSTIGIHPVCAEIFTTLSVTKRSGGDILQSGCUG
ATP-dependent 6-phosphofructokinase (Trypanosoma brucei brucei), sequence (O15648 whole entry, looked up): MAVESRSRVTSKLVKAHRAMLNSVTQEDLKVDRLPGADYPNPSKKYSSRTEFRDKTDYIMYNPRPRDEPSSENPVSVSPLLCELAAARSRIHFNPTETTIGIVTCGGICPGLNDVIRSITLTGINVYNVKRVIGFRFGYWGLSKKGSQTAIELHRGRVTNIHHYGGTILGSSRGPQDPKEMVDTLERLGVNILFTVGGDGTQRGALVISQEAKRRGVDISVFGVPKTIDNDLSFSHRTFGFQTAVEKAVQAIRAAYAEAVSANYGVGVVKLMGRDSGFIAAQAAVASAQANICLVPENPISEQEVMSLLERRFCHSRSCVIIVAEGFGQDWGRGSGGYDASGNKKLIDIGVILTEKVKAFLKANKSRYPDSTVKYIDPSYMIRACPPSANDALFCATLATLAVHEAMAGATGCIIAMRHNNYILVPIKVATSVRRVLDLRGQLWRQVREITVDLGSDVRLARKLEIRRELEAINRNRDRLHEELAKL
Ubiquitin carboxyl-terminal hydrolase 2 (Homo sapiens), sequence (O75604 whole entry, looked up): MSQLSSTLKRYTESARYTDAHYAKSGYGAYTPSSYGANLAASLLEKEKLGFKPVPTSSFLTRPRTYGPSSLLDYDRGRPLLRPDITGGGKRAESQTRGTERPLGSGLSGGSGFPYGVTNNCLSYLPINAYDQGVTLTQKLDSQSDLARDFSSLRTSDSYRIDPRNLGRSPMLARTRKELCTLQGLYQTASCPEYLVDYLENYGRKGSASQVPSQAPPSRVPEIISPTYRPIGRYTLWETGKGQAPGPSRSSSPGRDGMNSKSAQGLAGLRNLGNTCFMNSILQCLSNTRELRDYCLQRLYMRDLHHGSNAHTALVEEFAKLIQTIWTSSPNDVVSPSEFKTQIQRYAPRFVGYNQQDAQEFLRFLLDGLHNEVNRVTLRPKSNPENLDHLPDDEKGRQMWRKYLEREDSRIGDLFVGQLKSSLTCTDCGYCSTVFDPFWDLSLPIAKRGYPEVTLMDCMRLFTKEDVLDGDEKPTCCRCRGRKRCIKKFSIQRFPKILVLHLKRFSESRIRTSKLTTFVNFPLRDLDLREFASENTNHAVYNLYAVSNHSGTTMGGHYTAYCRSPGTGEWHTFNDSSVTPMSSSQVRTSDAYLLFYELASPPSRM
Tumor susceptibility gene 101 protein (Homo sapiens), sequence (Q99816 whole entry, looked up, the tested form may be a part): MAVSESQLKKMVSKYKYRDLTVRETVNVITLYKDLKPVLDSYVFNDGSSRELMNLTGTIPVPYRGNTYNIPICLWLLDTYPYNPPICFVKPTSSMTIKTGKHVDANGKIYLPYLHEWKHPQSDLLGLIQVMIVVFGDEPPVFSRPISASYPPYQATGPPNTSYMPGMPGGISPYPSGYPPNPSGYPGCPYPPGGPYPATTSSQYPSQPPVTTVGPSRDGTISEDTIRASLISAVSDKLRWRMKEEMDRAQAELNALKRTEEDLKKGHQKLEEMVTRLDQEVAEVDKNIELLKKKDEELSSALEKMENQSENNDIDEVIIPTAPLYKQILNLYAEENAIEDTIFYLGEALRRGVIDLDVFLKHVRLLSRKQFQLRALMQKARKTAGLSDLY
Thyrotropin receptor (Homo sapiens), sequence (P16473 whole entry, looked up): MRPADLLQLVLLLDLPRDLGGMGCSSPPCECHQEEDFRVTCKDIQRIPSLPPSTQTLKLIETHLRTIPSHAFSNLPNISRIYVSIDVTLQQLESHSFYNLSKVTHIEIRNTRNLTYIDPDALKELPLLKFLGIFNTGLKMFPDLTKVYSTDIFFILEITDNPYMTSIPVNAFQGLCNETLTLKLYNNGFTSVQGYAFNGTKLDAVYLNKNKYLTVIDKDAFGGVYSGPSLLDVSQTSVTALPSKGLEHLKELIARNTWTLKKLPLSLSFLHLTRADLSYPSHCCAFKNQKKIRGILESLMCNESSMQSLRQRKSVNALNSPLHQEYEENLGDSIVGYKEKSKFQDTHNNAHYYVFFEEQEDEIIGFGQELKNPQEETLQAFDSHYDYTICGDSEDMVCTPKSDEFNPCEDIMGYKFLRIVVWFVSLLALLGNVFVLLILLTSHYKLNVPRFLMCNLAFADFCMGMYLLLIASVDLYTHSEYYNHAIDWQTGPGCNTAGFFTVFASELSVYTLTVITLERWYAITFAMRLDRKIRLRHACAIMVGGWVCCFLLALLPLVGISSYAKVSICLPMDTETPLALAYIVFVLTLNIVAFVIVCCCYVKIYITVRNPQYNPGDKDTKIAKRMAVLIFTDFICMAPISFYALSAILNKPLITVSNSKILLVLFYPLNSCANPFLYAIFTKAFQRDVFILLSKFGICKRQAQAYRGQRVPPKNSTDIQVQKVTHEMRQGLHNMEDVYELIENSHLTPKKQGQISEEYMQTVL
Flap endonuclease 1 (Homo sapiens), sequence (P39748 whole entry, looked up): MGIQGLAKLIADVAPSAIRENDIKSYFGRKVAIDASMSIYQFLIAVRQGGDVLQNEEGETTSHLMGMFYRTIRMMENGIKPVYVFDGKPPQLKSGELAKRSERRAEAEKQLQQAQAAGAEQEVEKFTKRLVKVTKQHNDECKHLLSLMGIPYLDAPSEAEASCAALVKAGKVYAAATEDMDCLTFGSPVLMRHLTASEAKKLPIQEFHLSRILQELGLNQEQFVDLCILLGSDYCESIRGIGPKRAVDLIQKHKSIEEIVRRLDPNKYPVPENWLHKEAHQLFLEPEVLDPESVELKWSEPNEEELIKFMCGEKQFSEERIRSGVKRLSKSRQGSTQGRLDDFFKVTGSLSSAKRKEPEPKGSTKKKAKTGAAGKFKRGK
Methanococcus maripaludis chaperonin (MmCpn), sequence (Q6LX38 1-543): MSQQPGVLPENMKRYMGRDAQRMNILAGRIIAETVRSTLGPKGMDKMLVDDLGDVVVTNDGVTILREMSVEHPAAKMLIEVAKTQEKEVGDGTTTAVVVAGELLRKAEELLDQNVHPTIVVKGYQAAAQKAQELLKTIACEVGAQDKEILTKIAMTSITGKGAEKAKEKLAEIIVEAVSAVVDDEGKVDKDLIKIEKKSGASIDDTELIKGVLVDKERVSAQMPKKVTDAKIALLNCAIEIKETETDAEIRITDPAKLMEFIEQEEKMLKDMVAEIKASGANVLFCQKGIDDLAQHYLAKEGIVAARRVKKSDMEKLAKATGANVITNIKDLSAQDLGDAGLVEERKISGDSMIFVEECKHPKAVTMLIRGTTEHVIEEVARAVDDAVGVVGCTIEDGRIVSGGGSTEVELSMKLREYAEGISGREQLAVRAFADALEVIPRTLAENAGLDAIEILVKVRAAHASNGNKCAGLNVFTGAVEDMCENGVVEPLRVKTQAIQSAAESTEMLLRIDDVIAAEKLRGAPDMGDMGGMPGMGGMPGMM
D(1A) dopamine receptor (Homo sapiens), sequence (P21728 whole entry, looked up): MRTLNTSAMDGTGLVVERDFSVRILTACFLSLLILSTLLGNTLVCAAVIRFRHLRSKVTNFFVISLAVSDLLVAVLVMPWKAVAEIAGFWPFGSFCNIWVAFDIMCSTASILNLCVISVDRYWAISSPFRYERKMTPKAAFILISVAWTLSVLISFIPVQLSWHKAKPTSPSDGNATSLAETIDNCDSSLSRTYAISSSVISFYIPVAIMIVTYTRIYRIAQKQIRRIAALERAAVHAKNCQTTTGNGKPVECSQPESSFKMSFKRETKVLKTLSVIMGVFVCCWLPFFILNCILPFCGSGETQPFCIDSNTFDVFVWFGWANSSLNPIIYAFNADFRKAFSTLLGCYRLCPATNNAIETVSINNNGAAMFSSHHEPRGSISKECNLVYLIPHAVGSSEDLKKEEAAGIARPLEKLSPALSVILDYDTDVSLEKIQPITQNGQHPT

Turning to `CN1CCN(CCCN2c3ccccc3Sc3ccc(C(F)(F)F)cc32)CC1`, the result in test [1], in [3], in test [4], in test [5], in test [7] and in test [12] was inactive. Moreover, the result in [13] and in test [15] was inactive. The Potency result in test [2], in test [8], in test [9] and in [14] was “inactive” each time. For the same molecule, the values for the Potency in [6], in test [10] and in test [11] were 9.28 µM (active), 20 µM (active) and 31.6 µM (active), respectively.

On to `Cc1cccc(-c2[nH]c(C(C)(C)C)nc2-c2ccc3nccnc3c2)n1`, for which the result in [1], in [3], in [16], in test [4], in [7] and in test [12] was inactive. The Potency result in [2], in [8], in test [9], in test [10], in [11] and in test [14] was “inactive” each time. In addition, the Potency result in [17] and in test [18] was “inactive” in each case.

`Cc1c(C)c2c(c(C)c1O)CCC(C)(COc1ccc(CC3SC(=O)NC3=O)cc1)O2` (stereo unspecified): in [15], the outcome was inactive.

On to `NC(N)=NC(=O)c1nc(Cl)c(N)nc1N`, for which the call in test [1], in [3], in test [4], in test [5], in test [12] and in [19] was inactive. In addition, the molecule was called inactive in [13]. Further, the Potency result in test [2], in test [8], in [10], in [11], in test [14] and in [17] was “inactive” each time. In addition, in test [18], the Potency result is “inactive”.

As to `Cn1cnc([N+](=O)[O-])c1Sc1ncnc2nc[nH]c12`, the call in [1], in test [3], in test [4], in test [5], in [7] and in test [12] was inactive. For the same molecule, the outcome in [19] and in test [13] was inactive. The Potency result in test [2], in test [20], in test [9], in test [10], in test [11] and in test [14] was “inactive” each time. Further, the Potency entry in [17] and in test [18] was “inactive” throughout. Also, in test [8], the Potency is 15 µM (active).

Take `CC(C)(C)NCC(O)c1ccc(O)c(CO)c1` (stereo unspecified): the molecule was called inactive in test [1], in test [3], in test [16], in test [5], in [7] and in [12]. The result in test [19] and in [13] was inactive. In addition, the Potency result in [2], in [20], in test [6], in [8], in test [10] and in [11] was “inactive” throughout. For the same molecule, the Potency entry in test [14], in test [17] and in test [18] was “inactive” throughout.

Take `CC(C)C[C@H](NC(=O)[C@@H](O)[C@H](N)Cc1ccccc1)C(=O)O`: the result in test [1], in test [3], in [16], in test [7], in [12] and in test [19] was inactive. In addition, the call in test [13] and in test [15] was inactive. For the same molecule, the Potency result in [2], in test [8], in test [9], in [10], in test [11] and in test [14] was “inactive” throughout. The Potency result in test [17] and in test [18] was “inactive” in each case. Besides, the Potency in [20] is 0.37 µM (active); in [6], 1.04 µM (active).
